Data: ChEMBL document CHEMBL4513216, “Probing the Open Global Health Chemical Diversity Library for Multistage-Active Starting Points for Next-Generation Antimalarials” (ACS Infect Dis, 2020)
The campaign covered roughly 69,000 compounds. About 8,600 (12%) showed an effect of 50% or more. What follows is part of a selection rich in strong results, with near analogues and random picks from the rest.

System: Plasmodium berghei
Experiment: Screen against P. berghei liver stage (PbLuc), transformed with Luciferase, at 10uM
Assay type: functional, HepG2
Conditions: tested at 10 uM

Compound	INHIBITION
CNC(=O)C1CCN(C(=O)CCn2cccn2)CC1	62.8%
CC(=O)N1CCCC1C(=O)NCCOc1ccc(C(C)C)cc1 (stereo not drawn)	29.4%
COc1ccc2nc(CNC(=O)c3cc(C(C)C)no3)[nH]c2c1	73.4%
CC(C)NC(=O)CCNC(=O)CCc1cc(Br)cs1	-35.3%
COCCC(=O)N1CC[C@H]2O[C@@H](C)C[C@H]2C1	64.9%
COCC(=O)N1CCCn2c(CN3CCOCC3)nnc2C1	-2.46%
CN1CCC(Cc2cnc3ccccc3c2)C1 (stereo not drawn)	45.2%
O=C(Cc1ccsc1)N1CCc2ncc(Cn3cccn3)n2CC1	42.7%
COCCN1CCc2cc(C(=O)NCC3CC3)c(NC(C)C)nc2CC1	51.6%
Cc1ncoc1C(=O)N1CC[C@@H](O)[C@@H](O)[C@H](N2CCC(F)(F)CC2)C1	20.4%
Cc1ccc(CN2CCC3(CCN(S(=O)(=O)c4ccccc4)C3)C2)o1 (stereo not drawn)	56.8%
Cc1ncsc1CCC(=O)N1CCCC1c1cccnc1 (stereo not drawn)	-2.79%
Cc1cnc(NC2CCN(CC(=O)Nc3ccccc3)CC2)nc1C	14.8%
CCN(CC)C1CCN(C(=O)NCc2cccc(NC(C)=O)c2)C1 (stereo not drawn)	-4.15%
CCCN1CCC(N2CCC(Cn3cc(C4CC4)nn3)CC2)CC1	52.2%
CC(C)Oc1ncccc1CNC(=O)N1CCC1	54.4%
Nc1cc(-c2cccs2)nn(CC(=O)NCC2CCCCC2)c1=O	6.32%
COc1cccc(Cc2nc3c([nH]2)CC(C)(C)CNC3=O)c1OC	55.5%
CC(=O)N1CC2(CCCN2Cc2ccc(Cl)cc2)Cc2ccccc21 (stereo not drawn)	46.6%
CCN(c1ccc(C(=O)NCc2ccnc(C)n2)cc1)C(C)C	0.433%
CNc1cncc(C2CCCN2C(=O)Cn2ccnc2C)n1 (stereo not drawn)	2.915%
CC(NCc1ccccc1Br)c1ccc2[nH]c(=O)[nH]c2c1 (stereo not drawn)	51.6%

Compound	INHIBITION
CC(C)Nc1nc2c(c(NC3CC3)n1)CN(C(=O)c1ccsc1)CC2	79.2%
CCc1ccc(S(=O)(=O)Nc2cn(C)cc(Br)c2=O)cc1	25.3%
Cc1nc(CN2CCCC2c2nc(C(C)C)no2)cs1 (stereo not drawn)	36.8%
CCS(=O)(=O)N1C[C@@H](OCc2ccccn2)[C@@H]2OCCC[C@@H]21	16.6%
CN(C)c1nc2c(c(N3CCC(O)CC3)n1)CN(CC1CCOC1)CC2 (stereo not drawn)	60.1%
CN(C)c1ncc(NC(=O)c2cccc(Nc3cnn(C)c3)c2)cn1	36.5%
CCc1cnc(N)nc1N(C)CCc1cnn(C)c1	2.84%
O=C(NCc1cc2n(n1)CCCN(Cc1ccc(CO)o1)C2)C1CCC1	11.8%
CCc1nnc(CNC(=O)CCCN2CCCCC2)s1	25.1%
Cc1cc(CN(C)Cc2ccccc2N2CCCCC2)n[nH]1	20.2%
Fc1cnc(N2CCC3(CC2)CC(OCc2cccnc2)CO3)nc1 (stereo not drawn)	30.5%
CCn1nc(C)c(CN(CCOC)C(=O)c2ccc(=O)[nH]n2)c1C	-65%
Oc1cc(C2CCCN(Cc3cccs3)C2)nc(-c2ccccn2)n1 (stereo not drawn)	81.5%
CS(=O)(=O)N1C[C@@H](NC(=O)c2ccno2)[C@@H]2OCCC[C@@H]21	36.7%
CCCN1CCN(C(=O)CCn2cccc2)CC1	16.8%
COc1ccc(OCCNCc2c(C)nn(C)c2N(C)C)cc1	-7.1%
O=C(c1cccnc1N1CCOC(c2ccc(Cl)cc2)C1)N1CCCC1 (stereo not drawn)	45.1%
Cc1nocc1C(=O)N1CCCC2(CCN(c3cnn(C)c3)C2=O)C1 (stereo not drawn)	38.5%
CC(NC(=O)C1CCCCC1)c1cc(O)nc(-c2cccnc2)n1 (stereo not drawn)	-6.002%
Cc1cccc(CN2CC[C@H]3[C@H]2CCN3Cc2cnn(C)c2)n1	51.6%
CN(CCc1noc(C2CC2)n1)C(=O)CCc1cc2n(n1)CCCNC2	46.6%
CC(C)(C)c1coc([C@@H]2COCCN2Cc2ncc[nH]2)n1	20.9%

Compound	INHIBITION
CC(C)Cc1noc(CN(C)c2cc(C(C)C)nc3ccnn23)n1	23.5%
Cc1nc(C2CCN(C)CC2)cc(N2CCOc3ccc(Cl)cc3C2)n1	94.3%
Cc1csc(N2CCN(C(=O)Cc3cccs3)CC2)n1	28.8%
Cc1cc(CN(C)C(=O)NC2CCN(C3CC3)CC2)no1	3.75%
CN(Cc1ccccn1)C(C(=O)O)c1ccc2c(c1)OCO2 (stereo not drawn)	40.3%
N#Cc1cccc(OCc2ccoc2C(=O)N2CCCCCC2)c1	5.91%
CC(C)N(C)S(=O)(=O)c1ccc2c(c1)CCN(C(=O)c1cscn1)C2	65.2%
Cc1cc(C(F)(F)F)nc(C2(C)CCCN2CC(N)=O)n1 (stereo not drawn)	14.385%
CC(C)c1nc(CN(C)S(=O)(=O)c2cccs2)cs1	55.4%
CNC(=O)c1ccc(N(C)C2CCC2)nn1	-107%
CC(C)c1ccsc1C(=O)N1CCCN(Cc2cscn2)CC1	2.61%
CN1CCC(NC(=O)c2cc(C3CCCCC3)nc3ccccc23)CC1	10.5%
Cn1ccc(CN2CCC3(CC2)CC(Nc2cnccn2)CO3)n1 (stereo not drawn)	46.7%
CCN(CC)S(=O)(=O)c1ccc2c(c1)N(Cc1cccnc1)C(=O)CS2	-3.5%
CCc1ccc(NC(=O)c2n[nH]c(-n3cnnc3)n2)cc1	25.9%
c1ccc(OCCCN2CCOC(CNc3cccnn3)C2)cc1 (stereo not drawn)	-65.3%
Cc1c(C)n(-c2ccccn2)c2nc3c(c(N)c12)CCCCC3	32.2%
CC1Cc2ccccc2N1C(=O)Cn1nc(-c2cccs2)cc(N)c1=O (stereo not drawn)	18.3%
Cc1cccc(NC2CCN(C(=O)Nc3cc(F)cc(F)c3)CC2)n1	90%
CS(=O)(=O)N[C@@H]1CCN(Cc2ccncc2)[C@H]1Cc1cccnc1	4.27%
COCc1cnc2n1CCN(C(=O)C1=CCCC1)C2C (stereo not drawn)	-56.3%
CC(NC(=O)Nc1nccs1)c1ccncc1 (stereo not drawn)	5.91%

Compound	INHIBITION
CN1CCC2(CCN(CC3CCOCC3)CC2)C1=O	26.5%
Cc1ccnc(C(NC(=O)c2oc(C)nc2C)C2CC2)n1 (stereo not drawn)	38.5%
Cc1ccc2c(c1)[C@@H](CC(=O)N1CCOCC1)CCO2	14.5%
CC(=O)c1cccc(NC(=O)c2cnc(N3CCN(C)CC3)nc2C)c1	7.83%
CCN1Cc2c(C(=O)NC(C)C)ncn2-c2ccccc2S1(=O)=O	31.1%
NC1CCN(C(=O)c2cnc(Cc3c(Cl)cccc3Cl)nc2O)C1 (stereo not drawn)	51.3%
Cc1ccc(OCc2ccc(C(=O)O)s2)cc1C	-32.9%
CC(=O)c1c(F)cccc1N1CCC(Cc2cccnc2)CC1	83.4%
CC1(C)CCN(Cc2ccccc2-c2nc(C(C)(C)C)cc(=O)[nH]2)C1	57.3%
c1ccc(OCc2nnc3n2CCN(CC2CCOCC2)C3)nc1	43.2%
CC1CCCN(Cc2cccc(C(=O)Nc3nccs3)c2)C1 (stereo not drawn)	-37.8%
Cc1ccc(C2CN(CCCC#N)CCO2)c(C)c1 (stereo not drawn)	-3.47%
O=C(CCc1cc(O)no1)N1CCC(Cc2ccc(F)cc2)CC1	-3.12%
O=C(NCc1ccc(-n2cncn2)nc1)c1cc(Cl)ccn1	45%
CCSC(C)C(=O)N1CCC(c2nn(C)c(=O)n2-c2ccccc2)CC1 (stereo not drawn)	63.7%
Cc1cc(CNC(=O)N(Cc2ccc(F)cc2F)C2CC2)no1	44.1%
O=C(c1cscn1)N1CC[C@H]2[C@@H]1CCC(=O)N2c1ccccc1	55.5%
NC(=O)Cn1c(CO)cnc1SCC(=O)NCc1ccccc1Cl	-20.8%
Cc1cc(CNC(=O)NCCCC(=O)N2CCc3ccccc32)no1	45.4%
NC(C(=O)N1CCSc2ccccc2C1)c1ccccc1 (stereo not drawn)	-22.1%
Cn1ccnc(Nc2ccc3c(c2)CCN3C(=O)c2ccoc2)c1=O	-21.6%
Cc1csc(N2CCC(NCC3(O)CCc4ccccc43)CC2)n1 (stereo not drawn)	42.6%

Compound	INHIBITION
CCN1CC(C(=O)N2CCN(c3nsc4ccccc34)CC2)CCC1=O (stereo not drawn)	33.9%
CC(Cn1cccn1)n1cnc2ccc(F)cc2c1=O (stereo not drawn)	35%
COc1cc(Br)c(CNC(C)c2nnc3n2CCC3)cc1OC (stereo not drawn)	47.1%
Cn1nc2c(cc1=O)CN(Cc1nc3ccccc3c(=O)[nH]1)CC2	9.04%
CCc1ccc(C(=O)N2CCCn3nnc(Cn4cccn4)c3C2)cc1	52.3%
CN(CCNC(=O)c1ccnc(-n2ccnc2)c1)C1CC1	-3.83%
Cn1cccc1C(=O)N1CCC2(CCCN(CC3CC3)C2=O)C1 (stereo not drawn)	9.63%
O=C(C1CC1)N1CCC2(COCc3cnc(NCc4ccco4)nc32)C1 (stereo not drawn)	-3.33%
c1cc(CN2CCCN(c3ccc4cc[nH]c4n3)CC2)ccn1	54.4%
N#CCCN(Cc1ccco1)C(=O)CN1CCCC1c1cccs1 (stereo not drawn)	29.4%
CCC(CC)C(=O)NCc1c(C)nn(C)c1N1CCCN(C)CC1	24.6%
Cc1ccc(O)c(C(=O)N2CCOCC2c2c(C)nn(C)c2C)c1 (stereo not drawn)	-57.4%
O=C(CN1CCCC(Cn2cncn2)C1)Nc1cccnc1 (stereo not drawn)	-43.9%
CS(=O)(=O)NC(c1ccccc1)c1ccc2c(c1)CCCO2 (stereo not drawn)	-9.98%
CC(=O)N1C[C@H]2CCCN(c3ncc(C)cn3)[C@H]2C1	45.8%
CC(NCc1nnc2n1CCCC2)C(=O)N1CCc2sccc2C1 (stereo not drawn)	-21.9%
CC(C)c1ccc2c(c1)CCCN2C(=O)CN(C)S(C)(=O)=O	48.3%
CC(C(=O)Nc1ccccn1)n1ccc(C(F)(F)F)n1 (stereo not drawn)	11%
Cc1ccc(CNc2ccccc2SCCC(N)=O)s1	39.7%
CC(C)NC(=O)CCNC(=O)c1cnc(Cc2ccc(F)cc2)s1	10.6%
